Screening data as filed in PubChem BioAssay.
This is a sample that favours compounds with a hit; in the whole collection about 9.9% have one here.
SW480 rerep = A quantitative high throughput screen for small molecules that induce DNA re-replication in SW480 colon adenocarcinoma cells; SW480 DNA re-replication, Hoechst DNA content imaging, 48 h; AID 624297, 2012; actives 1.8% (n = 340,000); Potency, µM (titrated, usually from 46.1 µM), inactives show at the highest dose re-replication activation, actives largely listed as activators; also: potency is read from the fitted curve at half-maximal effect; % of control where 0% means no effect; nearly all actives have a fitted effect of over 55% in size
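SW480 cells exposed to compounds for 48 hr at 37 C, 5% CO2, then Hoechst-stained 40 min. Nuclear DNA content imaged by fluorescence scanning (405 nm excitation, 500-530 nm emission); re-replication scored as increased high-intensity nuclei.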
MCF10A rerep = A quantitative high throughput screen for small molecules that induce DNA re-replication in MCF 10a normal breast cells; AID 624296, 2012; Potency, µM (highest dose often 46.1 µM), for the others: at the top dose activity, positive = re-replication, hits mostly activators; actives 2.9% (n = 350,000); MCF 10A DNA re-replication, Hoechst nuclear intensity, 48 h; also: potency is read from the fitted curve at half-maximal effect; % of control where 0% means no effect; nearly all actives have a fitted effect of over 50% in size
IL-1B inflam inh = qHTS for Inhibitors of Inflammasome Signaling: IL-1-beta AlphaLISA Primary Screen; THP-1 LPS/ATP IL-1B secretion, AlphaLISA, 16 h; stronger effect = lower value; activity change, % at 57.5 µM; actives 4.7% (n = 360,000); AID 743279, 2014; in the data active = activity change below about -50%; inconclusive = mostly about -30% to -49%; also: % is scaled to controls: 0 for no effect and ±100 for the full control effect
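Secreted IL-1B measured by AlphaLISA bead assay after 16 h compound exposure of THP-1 cells; compounds (final up to 57.5 uM) added 1 h before LPS (250 ng/mL) and ATP (1.25 mM) stimulation; lower signal means less secretion.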
KB-3-1 tox = qHTS assay for MDR1-selective chemotherapeutics: Primary screen using the parental adenocarcinoma cell KB-3-1 | KB-3-1 viability, CellTiter-Glo ATP luminescence, 72 h | Potency, µM (series often up to 46.1 µM), actives largely listed as cytotoxic | AID 1347075, 2019 | actives 1.4% (n = 400,000); also: potency is read from the fitted curve at half-maximal effect; % is scaled to controls: 0 for no effect and ±100 for the full control effect; nearly all actives have a fitted effect of over 60% in size
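Luminescent ATP read-out (CellTiter-Glo) measures survival of drug-naive KB-3-1 cells after 72 h compound exposure at 37 °C. Titration series was screened from lowest to highest concentration, with DMSO vehicle plates as background controls.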
KB-V1 cytotox = qHTS assay for MDR1-selective chemotherapeutics: Primary screen using the drug-selected MDR subline cells KB-V1 | KB-V1 MDR cells viability, CellTiter-Glo, 72 h | Potency, µM (titrated, usually from 46.1 µM), actives largely listed as cytotoxic | actives 3.4% (n = 400,000) | AID 1347076, 2019; also: potency is read from the fitted curve at half-maximal effect; % is scaled to controls: 0 for no effect and ±100 for the full control effect; nearly all actives have a fitted effect of over 60% in size
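Readout: CellTiter-Glo luminescence, 10 min after addition. Cells: KB-V1 MDR subline, 72 h at 37 degrees C with compound. Analysis: corrected, normalized data fitted to concentration-effect curves.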
* = called active by the depositor; i = inactive; ? = inconclusive; . = no result shown; ! = not confirmed by another sample. Unless noted, calls follow the shape of the dose curve; as a rule, active = well fitted curve in the direction sought with a large enough effect; inconclusive = small, poorly fitted or top-dose-only effect, or another doubt; inactive = no such curve, though single readings can be large; an effect the other way counts as inactive or inconclusive.

SMILES	SW480 rerep	MCF10A rerep	IL-1B inflam inh	KB-3-1 tox	KB-V1 cytotox
Cc1ccccc1NC(=S)N/N=C/c1ccc(O)cc1O	19%	18%	72	?	i
Cc1cc(C)cc(-n2ccnc2SCC(=O)Nc2ccc(C)cc2C)c1	.	.	.	i	i
COc1ccc(C(=O)N2CCN(c3nc(C4CC4)nc4sc(C)c(C)c34)CC2)cc1	14%	?	-65*	?	23µM*
Nc1c(C(=O)N/N=C/c2ccccc2Cl)oc2nc(-c3ccccc3)cc(-c3ccco3)c12	18µM*	8.2µM*	.	?	i
CCNCC(=O)N1c2ccccc2CCc2ccc(NC(=O)OCC)cc21	0%	-19%	-69*	i	i
c1ccc2c(c1)ncn2CCn1cnc2ccccc21	-1%	0%	-5	i	i
CCCNc1ccc(C(=O)OCC)cc1[N+](=O)[O-]	0%	4%	5	16µM*	13µM*
Cc1nn(C)c(C)c1/C=C/C(=O)O	5%	2%	7	i	i
NC1=NC(=O)/C(=C/c2ccc(Br)cc2)S1	-9%	-2%	10	i	i
FC(F)(F)c1cccc(Cn2nnnc2-c2ccc(Cl)cc2)c1	-6%	7%	-3	?	15µM*
COc1cc2c(cc1OC)C(c1cccs1)N(C(=O)c1cccc(S(=O)(=O)N(C)C)c1)CC2 (centres undefined)	-1%	-4%	-15	i	i
COC(=O)COc1ccc(S(=O)(=O)N2CCCCC2)cc1[N+](=O)[O-]	2%	-7%	-17	i	i
CC(C)Cn1c(SCC(=O)N2CCN(S(=O)(=O)c3ccccc3)CC2)nc2ccccc21	2%	22%	-52*	i	i
CC(C)(C)NS(=O)(=O)c1ccc(CCC(=O)Nc2ccc3c(c2)OCCO3)cc1	-5%	-8%	7	i	16µM*
CCN(CC)CC(C)OC(=O)c1ccccc1Cl (centres undefined)	-1%	8%	-6	i	i
CCOC(=O)N1CC=C2C(C#N)=C(N)C(C#N)(C#N)[C@H](c3ccsc3)[C@H]2C1	12%	12%	23	?	15µM*
CC(=S)/C=C1\Sc2ccccc2N1C	1%	1%	-61*	i	i
Cc1ccc(NS(=O)(=O)c2ccc(C(=O)N3CCCCCC3)cc2)cc1	2%	4%	33	?	4.6µM*
CCn1ccc2c(OCC(=O)Nc3ccc(C)c(Cl)c3)cccc2c1=O	.	.	.	i	i
C=CCNC(=O)/C(C#N)=C/c1c(N2CC(C)OC(C)C2)nc2ccccn2c1=O (centres undefined)	16µM*	?	0	i	i
O=C1CCCC2=C1C1(CCCOC1)N=C(Nc1nc3ccccc3o1)N2 (centres undefined)	.	.	.	i	?
COc1ccc(NC(=O)CSc2nc(=O)n(CCN(C)C)c3c2CCCC3)cc1	-5%	8%	10	i	i
COc1ccc(-c2coc3c(C(=O)NCc4cccs4)cccc23)c(C)c1	.	.	-53*	?	i
COc1ccc(-c2cc(C)no2)cc1S(=O)(=O)N(C)c1ccc(C)c(C)c1	-9%	?	?	i	i
Cc1cc(C)c(C#N)c(SCc2ccccc2)n1	-2%	-1%	29	i	i
SMILES	SW480 rerep	MCF10A rerep	IL-1B inflam inh	KB-3-1 tox	KB-V1 cytotox
CCN1CCN(c2ccc(Nc3ccnc4ccccc34)cc2)CC1	15µM*	?	-1	?	i
Cc1ccc(C)c(Nc2cc(C(=O)NCc3cccnc3)c3ccccc3n2)c1	-3%	19%	-73*	i	i
Cc1ccccc1NC(=O)CC1NCCNC1=O (centres undefined)	.	.	.	i	i
N/C(COc1cc(Cl)cc(Cl)c1)=N\O	-3%	-3%	-18	i	i
Cc1ccc2nc(SCC(=O)c3ccc(Cl)s3)[nH]c2c1	-6%	-3%	4	i	13µM*
O=C(c1ccc(Cl)c(Cl)c1)N1CCC(=O)N(C(COCc2cccc(C(F)(F)F)c2)Cc2ccccc2)CC1 (centres undefined)	18µM*	?	-86*	?	?
